Screening results from PubChem BioAssay.
ALR H2O2 inh: inhibitors of human sulfhydryl oxidase ALR; P55789; purified ALR, DTT oxidation, H2O2 HRP-luminol luminescence; inhibition, % (concentration not given with the values); 290,000 tested, 3.8% active; AID 485317;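 active = mean replicate inhibition above about 79%, with every replicate also reaching it, limit read from the data; inconclusive = only one of the two criteria met; inactive = mean below limit and not every replicate reaching it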
Target sequence (P55789 whole entry, looked up): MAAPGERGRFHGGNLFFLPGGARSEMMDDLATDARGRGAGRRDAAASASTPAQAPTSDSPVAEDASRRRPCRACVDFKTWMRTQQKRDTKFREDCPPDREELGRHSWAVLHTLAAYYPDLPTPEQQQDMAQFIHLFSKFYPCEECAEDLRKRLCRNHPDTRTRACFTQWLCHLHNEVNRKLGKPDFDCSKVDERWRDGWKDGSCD
PfM18AAP inh: blocks P. falciparum M18 aspartyl aminopeptidase; recombinant PfM18AAP, H-Glu-NHMec fluorogenic cleavage; inhibition, % at 7.35 µM; 290,000 tested, 1.2% active; AID 1822;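 active = inhibition above the campaign mean inhibition over all tested compounds plus 3 SD, cut at about 28% in these data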
SUMO Mot1 rescue: SUMOylation pathway inhibition by Mot1-301 growth rescue; 320,000 tested, 1% active; S. cerevisiae Mot1-301 growth rescue, ATP luminescence, 38.5C; percent above DMSO median, 100 means doubled; growth rescue, % at 18.8 µM;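 active = every valid replicate shows activation above 250% relative to neutral control wells; inactive = the rest, any valid replicate at or below 250%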
HIF act: HIF pathway transcriptional activation; U2OS HRE-luciferase reporter, luminescence; normalized: DMSO 0%, desferrioxamine 100%; activation, % at 7.5 µM (by protocol); AID 1910; 300,000 tested, 0.32% active;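 active = mean activation of at least 10% of the iron chelator positive control signal, with at least half of replicates also reaching 10%; inconclusive = mean and replicate majority disagree about reaching 10%; inactive = mean and most replicates under 10%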
Of the large screens only hits and unclear results are named; the others gave an inactive call. Shown are actives, neighbours in structure and some others; about 5.3% of the full set was active somewhere.

Cc1cc(C(=O)CSc2ncnc3ccccc23)c(C)n1C1CC1	ALR H2O2 inh 98.0 (no result: PfM18AAP inh, HIF act)
COc1ccc(NC(=O)CSc2nc(=O)n(CCN3CCOCC3)c3c2CCC3)cc1	ALR H2O2 inh 98 (no result: PfM18AAP inh)
O=C(NCc1ccco1)C1CCCN(S(=O)(=O)c2ccc(Br)cc2)C1 (configuration not stated)	none
Cc1ccc(C(C[N+](=O)[O-])n2nc(C)cc2C)cc1 (configuration not stated)	SUMO Mot1 rescue 624
COc1cc(/C=N/NC(=O)c2ccc(F)cc2)ccc1OC(=O)c1ccco1	none
COc1ccc(Nc2cccc(Cl)c2)c(C(=O)O)c1	ALR H2O2 inh 98
COCCN=C1NN=C(c2ccc(NC(C)=O)cc2)CS1	ALR H2O2 inh inconclusive, PfM18AAP inh 28.4
O=C(CN1CCN(c2ccccc2)CC1)Nc1ccccc1Cl	ALR H2O2 inh 98
CC1CCC(NC(=O)Cn2ncc3ccccc32)CC1 (configuration not stated)	none (no result: HIF act)
CC(=O)N1CCN=C1SCc1ccc(Br)cc1	ALR H2O2 inh 96 (no result: HIF act)
CCOC(=O)c1cc(NC(=O)CSCCO)ccc1Cl	ALR H2O2 inh 99
CC(C)Cn1c(-c2ccc(Cl)cc2)cnc1SCC(=O)N1CCOCC1	SUMO Mot1 rescue 306
CCOC(=O)C(=O)N/N=C(/c1ccccc1)c1ccc(OC)cc1	none
CN(C)c1ccc(C(CC(=O)c2ccccc2)C2CCCCC2=O)cc1 (configuration not stated)	ALR H2O2 inh 98
Cc1ccccc1/C=N/Nc1nc2ccccc2[nH]1	none
CCN1C(=O)[C@@H]2[C@H](C1=O)[C@@H]1C(=O)Nc3ccccc3C(=O)N1[C@@H]2c1ccc(Br)cc1	none (no result: PfM18AAP inh)
Cc1cccc(/C=N/NC(=O)CN2CCCCCCC2)c1	none
NC(=O)c1sc2nc(N3CCOCC3)c3c(c2c1N)CCCC3	none
Nc1ccc(-c2nc3cc(N)ccc3s2)cc1	ALR H2O2 inh 98.6 (no result: SUMO Mot1 rescue, HIF act)
Cc1cccc(-c2nc(CS(=O)CC(=O)NCCCSC3CCCCC3)c(C)o2)c1 (configuration not stated)	none
O=C(CSc1nnc(-c2ccc3c(c2)OCO3)n1-c1ccccc1)c1ccc(Cl)cc1	none
O=C(COc1ccc([N+](=O)[O-])cc1)N(C1CCCCC1)C1CCS(=O)(=O)C1 (configuration not stated)	none (no result: PfM18AAP inh)
O=C(NCCO)c1ccc(Cl)c(Cl)c1	none
COc1cccc(NC(=O)CN(C)C(=O)/C=C/c2ccc3ccccc3n2)c1	none (no result: PfM18AAP inh)
NC(=O)CSc1cn(CCNC(=O)c2cccs2)c2ccccc12	ALR H2O2 inh 98 (no result: PfM18AAP inh)
Cc1ccn2c(=O)nc(SCC(=O)N3CCC(Cc4ccccc4)CC3)nc2c1	none (no result: PfM18AAP inh)
CCN1C(=O)/C(=C2/C=CC=CN2C)SC1=S	ALR H2O2 inh 99
Cc1ccc(S(=O)(=O)Nc2ccc(N=Nc3ccc(O)cc3)cc2)cc1	ALR H2O2 inh 90
COc1ccc(-n2nnnc2SCc2nc3ccccc3s2)cc1	ALR H2O2 inh 93
CCN(CC)c1ccc(NC(=O)CCNC(=O)c2ccco2)cc1	ALR H2O2 inh 99
CCN(CC)S(=O)(=O)c1cccc(C(=O)NCCc2ccccc2)c1	none
O=C(CN1C(=O)COc2ccc(S(=O)(=O)N3CCCCC3)cc21)NCc1ccc(Cl)cc1	none
CC(c1n[nH]c(=S)n1-c1ccc(F)cc1)N1CCCCC1 (configuration not stated)	ALR H2O2 inh 91
COC(=O)c1c(NC(=O)Cc2ccccc2)sc2c1CC(C)(C)NC2(C)C	PfM18AAP inh 28.7
Cc1cccc(C)c1NC(=O)C(=O)NCCCN1CCOCC1	none
COc1ccc(-c2nc(CS(=O)CC(=O)NCCc3ccc(C)cc3)c(C)o2)cc1OC (configuration not stated)	ALR H2O2 inh 99.3
CCn1c(CC(=O)Nc2ccc(OC)cc2)nnc1SCC(=O)N1CCOCC1	none
CCC(C)(C)NC(=O)/C=C/c1ccccc1[N+](=O)[O-]	ALR H2O2 inh 95.4
CCCCNC(=O)[C@@](CC)(ONc1ccccc1C(F)(F)F)c1cccc2ccccc12	none (no result: PfM18AAP inh, HIF act)
Cc1ccc(C(O)P(=O)(OCc2ccccc2)c2ccc(N(C)C)cc2)cc1 (configuration not stated)	none (no result: ALR H2O2 inh)
Nc1ccc(Nc2ccc([N+](=O)[O-])cc2[N+](=O)[O-])cc1	ALR H2O2 inh 98
CC(=O)Nc1ccc(S(=O)(=O)NC(C)C(=O)NC(C)c2ccccc2)cc1 (configuration not stated)	ALR H2O2 inh 99
O=C(CCNc1ccccc1)c1cccc([N+](=O)[O-])c1	ALR H2O2 inh 98.4
Cc1ccc(C(=O)N(c2ccccn2)C(C)c2ccco2)cc1C (configuration not stated)	ALR H2O2 inh 97.1 (no result: SUMO Mot1 rescue)
CCN(CC)c1ccc(NC(=O)COC(=O)c2ccc3ccccc3n2)cc1	ALR H2O2 inh 98.9
CCC(=O)N1CCN=C1SCc1cccc(C(F)(F)F)c1	ALR H2O2 inh 99
O=C(CSc1nc(=O)n(CCCN2CCOCC2)c2c1CCCC2)Nc1cccc(F)c1	ALR H2O2 inh inconclusive (no result: PfM18AAP inh)
O=C(CNC(=O)c1ccco1)NCC(=O)OCC(=O)c1ccc(Cl)c([N+](=O)[O-])c1	ALR H2O2 inh 98
COc1cc(/C=N/NC(=O)c2ccc3c(c2)OCO3)ccc1O	ALR H2O2 inh 99
O=C(COC(=O)CCCN=C1NS(=O)(=O)c2ccccc21)NNC(=O)c1ccccc1	none (no result: PfM18AAP inh)
O=c1c(C(c2ccc(Cl)cc2)c2c(O)nc3n(c2=O)CCCS3)c(O)nc2n1CCCS2	none
O=c1cc(-c2ccccc2)[nH]c2[nH]n(-c3ccccc3)c(=O)c12	ALR H2O2 inh 99
CCOc1ccc(CCNC(=O)CS(=O)Cc2nc(-c3ccc(OC)cc3)oc2C)cc1OCC (configuration not stated)	ALR H2O2 inh 99.5
COc1ccc(/C=N/NC(=O)c2ccc(CSc3nc(C)cc(C)n3)cc2)cc1O	ALR H2O2 inh 77
COc1ccc(NS(=O)(=O)c2ccc(NC(C)=O)cc2)c(OC)c1	none
O=C(O)CSc1nc(SCc2ccccc2Cl)nc2c1CCCC2	ALR H2O2 inh 94.7
CCNC(=O)c1cc(Br)ccc1Cl	none
O=c1cc(O)nc(SCc2ccccc2)n1-c1ccccc1	none
Cc1cc(C)nc(SCc2ccc(C(=O)N/N=C/c3cccc(O)c3O)cc2)n1	none (no result: ALR H2O2 inh)
C=CC[n+]1c(C)csc1Nc1ccc(C)cc1	ALR H2O2 inh 99
COc1ccc(N2CCN(CC(=O)Nc3ccc(C)cc3)CC2)cc1	ALR H2O2 inh 90
